Pol eta inh: blocks human DNA polymerase eta activity; Q9Y253; recombinant Pol eta, fluorescent DNA replication assay; Potency, µM (highest dose often 114 µM), for the others: at the highest dose activity change, negative = inhibition, hits mostly inhibitors; 390,000 compounds, 1.2% hits; note: potency is the fitted concentration of half-maximal effect; % is set by controls: 0 for no effect and ±100 for the full control effect
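Pol eta at 10 nM preincubated with compounds 15 min at room temperature; reaction started with fluorescent substrate (50 nM final) and read kinetically at 0 and 10 min.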
POLI inh: inhibitors of human DNA polymerase iota. 390,000 compounds, 1% hits. Potency, µM (highest dose often 115 µM), inactives show at the top dose activity, negative = inhibition, hits mostly inhibitors. Pol iota fluorescent replication assay, 10 min. Q9UNA4; note: potency is the fitted concentration of half-maximal effect
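Pol iota at 10 nM preincubated 15 min with compounds at room temperature; reaction started with fluorescent substrate, 50 nM final. Fluorescence read kinetically at 0 and 10 min; buffer-only wells as negative control.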
PI5P4K alpha inh: blocks human PI5P4K alpha kinase activity. P48426. PI5P4Kalpha enzyme, ADP-Glo luminescence, 60 min; hits give low values. max response, %. 330,000 compounds, 1.2% hits. AID 652105; active = max response of -50% or lower; inconclusive = between -30% and -50%; inactive = -30% or higher; note: value at the top dose of about 77 µM; % is set by controls: 0 for no effect and ±100 for the full control effect
Target sequence (P48426 whole entry, looked up): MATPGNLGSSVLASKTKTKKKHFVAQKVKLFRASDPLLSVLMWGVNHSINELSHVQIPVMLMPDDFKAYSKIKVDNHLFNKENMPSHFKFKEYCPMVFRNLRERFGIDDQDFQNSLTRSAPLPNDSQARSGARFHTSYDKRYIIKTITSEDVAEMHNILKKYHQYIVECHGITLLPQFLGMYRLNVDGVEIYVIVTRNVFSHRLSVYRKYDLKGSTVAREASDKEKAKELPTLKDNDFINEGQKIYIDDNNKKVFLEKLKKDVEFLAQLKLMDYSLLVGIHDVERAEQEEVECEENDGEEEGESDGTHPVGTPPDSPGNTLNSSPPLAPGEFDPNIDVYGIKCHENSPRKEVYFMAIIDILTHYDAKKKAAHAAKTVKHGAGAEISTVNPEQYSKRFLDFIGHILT
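Compounds were pin-transferred onto PI5P4Kalpha and substrate in HEPES pH 7.4 buffer with EGTA, CHAPS and 5% DMSO. ATP (5 microM final) started the reaction, which ran 60 minutes at room temperature before ADP-Glo detection.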
POLK inh: blocks human DNA polymerase kappa activity; Q9UBT6; purified Pol kappa, fluorescent DNA synthesis assay, 10 min; Potency, µM (series often up to 107 µM), inactives show at the highest dose activity, negative = inhibition, usual class: inhibitors; 400,000 compounds, 0.53% hits; AID 588579; note: potency is the fitted concentration of half-maximal effect; % is set by controls: 0 for no effect and ±100 for the full control effect
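Pol kappa 10 nM + cpd, 15 min RT; start w/ substrate 50 nM final; fluorescence kinetic read, 0 and 10 min. Neg ctrl: buffer, no enzyme.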
Pol beta inh: blocks human DNA polymerase beta activity; P06746; Pol beta primer extension/strand displacement, fluorescence kinetic; Potency, µM (doses to about 114 µM), for the others: at the highest dose activity change, negative = inhibition, actives largely listed as inhibitors; 340,000 compounds, 1.3% hits; AID 485314; note: potency is the fitted concentration of half-maximal effect; % is set by controls: 0 for no effect and ±100 for the full control effect
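Curves were derived by four-parameter Hill fits of normalized qHTS data. The kinetic fluorescent primer-extension read was taken at 0 and 10 min after 50 nM substrate, following a 15 min room-temperature preincubation of 10 nM enzyme with compounds.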
FEN1 inhibitor: inhibitors of human flap endonuclease 1 | Potency, µM (highest dose often 114 µM), for inactives: top-dose activity change, negative = inhibition, usual class: inhibitors | Recombinant FEN1 flap cleavage, fluorescence, 15 min | 390,000 compounds, 0.35% hits; note: potency is the fitted concentration of half-maximal effect; % is set by controls: 0 for no effect and ±100 for the full control effect; nearly all actives have a fitted effect of over 65% in size
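FEN1 at 10 nM, compound pretreatment for 15 min (room temperature), 50 nM final substrate to initiate; endpoint reads at 0 and 15 min; DMSO-only plates used as vehicle background.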
Active calls of the source: *; ! = a repeat was not active; [ ] = dose if it differs, or a comment. A selection: hits, their analogues and other compounds. The true share with any hit is near 2.8%. Unless noted, calls come from the whole dose curve; as a rule, active = well fitted curve in the direction sought with a large enough effect; inconclusive = small, poorly fitted or top-dose-only effect, or another doubt; inactive = no such curve, though single readings can be large; an effect the other way counts as inactive or inconclusive.

Screening O=C(N/N=C\C1C(=O)NC(=S)N(c2ccccc2)C1=O)c1ccc(O)cc1 (centres undefined) returned Pol eta inh 1%, POLI inh 35%, PI5P4K alpha inh -57*, POLK inh -15%, Pol beta inh -2% and FEN1 inhibitor -12%.
`CNC(C)C#Cc1ccc2oc3cc(C)c(C)cc3c(=O)c2c1` (centres undefined) gave Pol eta inh -16%, POLI inh 8.9µM*, PI5P4K alpha inh 6, POLK inh 19% and FEN1 inhibitor -1%.
`COC(=O)C1=C(C)NC(C)=C(C(=O)OC)C1c1ccccc1[N+](=O)[O-]` gave Pol eta inh -9%, POLI inh inconclusive, PI5P4K alpha inh -58*, POLK inh -17%[60.1 µM], Pol beta inh -6% and FEN1 inhibitor 2%.
`N=C(N)c1ccc(-c2ccc(-c3ccc(C(=N)N)cc3)o2)cc1` gave POLI inh 10µM*, POLK inh 13µM* and FEN1 inhibitor 40µM*.
Screening CN(C)c1nc(OCc2ccccc2)c2ncc(=O)[nH]c2n1 returned Pol eta inh -1%, POLI inh inconclusive, PI5P4K alpha inh 8, POLK inh -10% and FEN1 inhibitor -1%.
For O=C(O)c1ccccc1NS(=O)(=O)c1cccc(N=Nc2c(O)[nH]c(=S)[nH]c2=O)c1 the results were Pol eta inh -11%, POLI inh inconclusive, PI5P4K alpha inh -74*, POLK inh -18% and FEN1 inhibitor -10%.
Screening Cc1ccc(NC(=O)C2CCN(C(=O)c3cccs3)CC2)c(C)c1 returned Pol eta inh -19%, POLI inh 59%, PI5P4K alpha inh 5, POLK inh 2%, Pol beta inh 63% and FEN1 inhibitor 1%.
CCN(c1ccc(C)cc1C)S(=O)(=O)c1nnc(NC(=O)c2ccco2)s1 was read as Pol eta inh 79µM*, POLI inh inconclusive, PI5P4K alpha inh -26, POLK inh -26%, Pol beta inh -25% and FEN1 inhibitor 0%.
Cn1ccnc1 was read as Pol eta inh 4%[57.1 µM], POLI inh -8%[58.9 µM], POLK inh 13%[60.1 µM], Pol beta inh -6%[57.1 µM] and FEN1 inhibitor inconclusive.
`Cc1cccc(O)c1` gave POLK inh 62%[60.1 µM].
`CCOP(=O)(OCC)C(O)c1ccc2c(c1)OCO2` (centres undefined) gave Pol eta inh -6%, POLI inh -9%, PI5P4K alpha inh 0, POLK inh -3%, Pol beta inh 39% and FEN1 inhibitor -11%.
O=C(O)c1ccc[nH]c1=S was read as Pol eta inh -4%, POLI inh inconclusive, PI5P4K alpha inh -2, POLK inh -18%, Pol beta inh 3% and FEN1 inhibitor -8%.
COC1=CC(=O)O[C@H](/C=C/c2ccc3c(c2)OCO3)C1 was read as POLK inh 13%[60.1 µM].
`[Cl-].[Cl-].[Hg+2]` gave POLK inh -29%[60.1 µM].
Cc1ccc(F)cc1NC(=O)c1ccc(Cn2nc(N3CCN(c4ccccc4)CC3)ccc2=O)o1 was read as Pol eta inh 79µM*, POLI inh inconclusive, POLK inh -11%, Pol beta inh inconclusive and FEN1 inhibitor -1%.
Screening O=c1c2ccccc2[se]n1-c1ccccc1 returned Pol eta inh -6%, POLI inh inconclusive, PI5P4K alpha inh -91*, POLK inh 10%[60.1 µM], Pol beta inh 3.2µM*! and FEN1 inhibitor 79µM*.
`O=c1cc(-c2ccc(O)cc2)oc2c(C3O[C@H](CO)[C@@H](O)[C@H](O)[C@H]3O)c(O)cc(O)c12` (some centres undefined) gave Pol eta inh inconclusive, POLI inh inconclusive, PI5P4K alpha inh -73*, POLK inh inconclusive and FEN1 inhibitor -5%.
For O=C1NC(=O)N(Cc2ccccc2Cl)C(=O)/C1=C/c1cccs1 the results were Pol eta inh inconclusive, POLI inh inconclusive, PI5P4K alpha inh inconclusive, POLK inh -21%, Pol beta inh 7% and FEN1 inhibitor inconclusive.

Source: PubChem BioAssay (National Center for Advancing Translational Sciences (NCATS))
